What was measured:
[1] = tested on: Epidermal growth factor receptor (Homo sapiens), P00533 [T790M]; settings: at 1 µM
[2] = tested on: Epidermal growth factor receptor (Homo sapiens), P00533 [L858R,T790M]; settings: at 0.1 µM
[3] = tested on: Epidermal growth factor receptor (Homo sapiens), P00533 [L858R,T790M]; settings: at 1 µM
[4] = biological target: Ephrin type-A receptor 2 (Homo sapiens) (UniProt P29317); settings: at 0.1 µM
[5] = biological target: Ephrin type-A receptor 2 (Homo sapiens) (UniProt P29317); settings: at 1 µM
[6] = biological target: T1, Ephrin type-A receptor 3 (Homo sapiens) (UniProt P29320); settings: at 0.1 µM
T1 sequence (whole entry): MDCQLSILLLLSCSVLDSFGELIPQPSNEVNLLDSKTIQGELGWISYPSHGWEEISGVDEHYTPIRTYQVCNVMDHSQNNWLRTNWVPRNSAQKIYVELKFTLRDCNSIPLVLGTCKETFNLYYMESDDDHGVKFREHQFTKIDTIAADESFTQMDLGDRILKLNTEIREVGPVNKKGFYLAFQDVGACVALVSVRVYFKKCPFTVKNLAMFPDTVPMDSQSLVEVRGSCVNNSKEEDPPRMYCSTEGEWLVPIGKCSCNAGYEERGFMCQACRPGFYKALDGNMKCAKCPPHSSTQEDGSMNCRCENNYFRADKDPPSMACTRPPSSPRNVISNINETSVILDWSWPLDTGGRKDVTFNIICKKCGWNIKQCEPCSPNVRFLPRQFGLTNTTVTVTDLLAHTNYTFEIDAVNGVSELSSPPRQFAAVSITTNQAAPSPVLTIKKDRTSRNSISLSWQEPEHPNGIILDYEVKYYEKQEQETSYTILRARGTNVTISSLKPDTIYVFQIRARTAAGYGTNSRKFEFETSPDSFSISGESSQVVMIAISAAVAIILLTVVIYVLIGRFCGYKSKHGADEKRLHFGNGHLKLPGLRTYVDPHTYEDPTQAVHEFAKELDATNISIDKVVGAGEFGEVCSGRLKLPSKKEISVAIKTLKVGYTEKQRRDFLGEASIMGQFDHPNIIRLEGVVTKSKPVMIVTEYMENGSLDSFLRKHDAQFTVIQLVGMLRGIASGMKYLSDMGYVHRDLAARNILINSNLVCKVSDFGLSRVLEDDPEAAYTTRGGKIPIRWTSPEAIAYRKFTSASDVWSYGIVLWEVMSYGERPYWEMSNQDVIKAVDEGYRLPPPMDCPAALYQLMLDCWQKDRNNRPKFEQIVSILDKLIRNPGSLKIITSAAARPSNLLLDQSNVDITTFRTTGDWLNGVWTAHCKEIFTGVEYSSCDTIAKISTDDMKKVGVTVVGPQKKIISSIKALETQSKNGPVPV

[7] = biological target: T1, Ephrin type-A receptor 3 (Homo sapiens); settings: at 1 µM
[8] = biological target: Ephrin type-A receptor 4 (Homo sapiens) (UniProt P54764); settings: at 0.1 µM
Ephrin type-A receptor 4 (Homo sapiens), sequence (P54764 whole entry): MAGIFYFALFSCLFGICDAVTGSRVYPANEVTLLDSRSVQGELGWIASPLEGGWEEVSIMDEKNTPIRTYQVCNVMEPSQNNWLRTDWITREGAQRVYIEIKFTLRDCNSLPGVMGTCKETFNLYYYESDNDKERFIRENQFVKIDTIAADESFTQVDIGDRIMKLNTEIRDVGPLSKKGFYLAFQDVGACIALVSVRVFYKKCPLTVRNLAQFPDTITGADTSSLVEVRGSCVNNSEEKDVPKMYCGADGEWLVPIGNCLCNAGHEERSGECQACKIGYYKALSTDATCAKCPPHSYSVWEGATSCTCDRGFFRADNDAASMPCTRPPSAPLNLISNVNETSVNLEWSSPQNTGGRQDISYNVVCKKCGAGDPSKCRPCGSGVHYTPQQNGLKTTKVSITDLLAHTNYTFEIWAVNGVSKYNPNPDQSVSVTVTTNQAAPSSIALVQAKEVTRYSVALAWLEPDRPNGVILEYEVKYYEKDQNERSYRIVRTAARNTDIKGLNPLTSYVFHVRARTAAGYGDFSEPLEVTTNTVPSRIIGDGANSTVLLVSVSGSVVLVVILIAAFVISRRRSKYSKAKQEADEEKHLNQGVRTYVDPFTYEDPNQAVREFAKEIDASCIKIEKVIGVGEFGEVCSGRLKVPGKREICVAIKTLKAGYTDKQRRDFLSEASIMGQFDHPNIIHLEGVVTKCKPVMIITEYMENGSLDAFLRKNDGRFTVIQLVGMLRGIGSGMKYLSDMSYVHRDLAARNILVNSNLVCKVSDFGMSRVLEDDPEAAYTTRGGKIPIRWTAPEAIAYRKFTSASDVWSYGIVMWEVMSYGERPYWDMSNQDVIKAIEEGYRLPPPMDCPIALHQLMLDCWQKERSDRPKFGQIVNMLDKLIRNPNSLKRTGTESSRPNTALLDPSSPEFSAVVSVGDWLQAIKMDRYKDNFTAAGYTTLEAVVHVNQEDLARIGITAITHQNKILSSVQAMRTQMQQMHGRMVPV

[9] = biological target: Ephrin type-A receptor 4 (Homo sapiens) (UniProt P54764); settings: at 1 µM
[10] = biological target: T2, Ephrin type-B receptor 2 (Homo sapiens) (UniProt P29323); settings: at 0.1 µM;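 also: reported as mean inhibition of EPHB2, from the GSK PKIS dataset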
T2 sequence (whole entry): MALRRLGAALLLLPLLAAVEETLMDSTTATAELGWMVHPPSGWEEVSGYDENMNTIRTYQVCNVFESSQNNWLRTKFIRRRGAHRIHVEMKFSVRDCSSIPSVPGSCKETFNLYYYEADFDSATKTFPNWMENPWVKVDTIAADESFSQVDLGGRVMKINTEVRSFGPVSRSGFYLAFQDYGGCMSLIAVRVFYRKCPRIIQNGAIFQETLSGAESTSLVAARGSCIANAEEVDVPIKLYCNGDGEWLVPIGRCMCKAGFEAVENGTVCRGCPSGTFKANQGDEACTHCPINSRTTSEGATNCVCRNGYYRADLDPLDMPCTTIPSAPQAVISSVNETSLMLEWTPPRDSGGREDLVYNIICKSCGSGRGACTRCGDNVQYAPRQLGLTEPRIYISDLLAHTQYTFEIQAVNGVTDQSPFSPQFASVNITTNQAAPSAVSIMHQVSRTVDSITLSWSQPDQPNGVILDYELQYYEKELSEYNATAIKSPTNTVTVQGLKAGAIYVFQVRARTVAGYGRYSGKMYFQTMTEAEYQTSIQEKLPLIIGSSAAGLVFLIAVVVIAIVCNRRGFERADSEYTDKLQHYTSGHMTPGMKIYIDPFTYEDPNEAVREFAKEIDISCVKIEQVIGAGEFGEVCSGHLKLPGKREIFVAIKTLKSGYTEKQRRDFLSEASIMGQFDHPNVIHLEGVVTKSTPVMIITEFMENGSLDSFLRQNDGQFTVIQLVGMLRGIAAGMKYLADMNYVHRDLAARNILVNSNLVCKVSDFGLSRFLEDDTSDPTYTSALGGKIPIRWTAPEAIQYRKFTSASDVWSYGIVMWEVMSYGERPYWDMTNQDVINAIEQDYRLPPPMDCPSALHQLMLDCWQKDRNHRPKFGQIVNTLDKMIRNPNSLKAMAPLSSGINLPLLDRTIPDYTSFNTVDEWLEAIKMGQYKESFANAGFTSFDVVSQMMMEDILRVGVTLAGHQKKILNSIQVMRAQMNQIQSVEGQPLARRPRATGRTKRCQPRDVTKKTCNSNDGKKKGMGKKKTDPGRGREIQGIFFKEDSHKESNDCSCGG

Epidermal growth factor receptor (Homo sapiens), P00533 [T790M], sequence (P00533 whole entry T790M): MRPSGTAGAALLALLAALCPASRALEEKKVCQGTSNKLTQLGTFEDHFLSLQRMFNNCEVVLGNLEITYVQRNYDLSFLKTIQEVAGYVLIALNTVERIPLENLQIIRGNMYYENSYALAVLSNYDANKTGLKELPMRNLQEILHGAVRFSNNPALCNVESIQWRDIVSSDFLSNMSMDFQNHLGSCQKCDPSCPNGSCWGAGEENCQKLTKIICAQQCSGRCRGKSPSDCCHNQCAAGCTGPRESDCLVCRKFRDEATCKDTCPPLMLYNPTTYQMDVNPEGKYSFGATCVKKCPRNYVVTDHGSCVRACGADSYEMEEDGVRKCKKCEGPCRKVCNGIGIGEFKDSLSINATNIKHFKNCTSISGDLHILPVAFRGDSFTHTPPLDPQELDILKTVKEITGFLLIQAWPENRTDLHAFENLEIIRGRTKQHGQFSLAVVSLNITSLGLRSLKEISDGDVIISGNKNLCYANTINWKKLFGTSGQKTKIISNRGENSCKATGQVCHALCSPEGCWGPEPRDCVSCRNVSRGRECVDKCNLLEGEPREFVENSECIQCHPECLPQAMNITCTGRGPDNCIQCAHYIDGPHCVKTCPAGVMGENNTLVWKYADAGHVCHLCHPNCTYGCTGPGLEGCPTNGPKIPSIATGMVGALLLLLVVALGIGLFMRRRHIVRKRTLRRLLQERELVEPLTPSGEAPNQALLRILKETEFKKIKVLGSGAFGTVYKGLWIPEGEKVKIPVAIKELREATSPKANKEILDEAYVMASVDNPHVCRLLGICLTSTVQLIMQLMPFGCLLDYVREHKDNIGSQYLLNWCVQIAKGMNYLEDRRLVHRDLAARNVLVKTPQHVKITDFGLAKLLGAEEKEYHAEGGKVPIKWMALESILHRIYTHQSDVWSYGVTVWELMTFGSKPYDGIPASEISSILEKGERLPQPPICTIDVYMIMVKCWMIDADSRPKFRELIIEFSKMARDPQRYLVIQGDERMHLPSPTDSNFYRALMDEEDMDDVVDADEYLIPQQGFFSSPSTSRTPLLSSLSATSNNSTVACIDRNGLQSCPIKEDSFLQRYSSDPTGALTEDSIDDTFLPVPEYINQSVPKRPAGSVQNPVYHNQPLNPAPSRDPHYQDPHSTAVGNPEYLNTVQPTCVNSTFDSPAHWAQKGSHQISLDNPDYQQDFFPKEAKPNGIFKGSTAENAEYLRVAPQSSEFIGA
Epidermal growth factor receptor (Homo sapiens), P00533 [L858R,T790M], sequence (P00533 whole entry T790M/L858R, looked up): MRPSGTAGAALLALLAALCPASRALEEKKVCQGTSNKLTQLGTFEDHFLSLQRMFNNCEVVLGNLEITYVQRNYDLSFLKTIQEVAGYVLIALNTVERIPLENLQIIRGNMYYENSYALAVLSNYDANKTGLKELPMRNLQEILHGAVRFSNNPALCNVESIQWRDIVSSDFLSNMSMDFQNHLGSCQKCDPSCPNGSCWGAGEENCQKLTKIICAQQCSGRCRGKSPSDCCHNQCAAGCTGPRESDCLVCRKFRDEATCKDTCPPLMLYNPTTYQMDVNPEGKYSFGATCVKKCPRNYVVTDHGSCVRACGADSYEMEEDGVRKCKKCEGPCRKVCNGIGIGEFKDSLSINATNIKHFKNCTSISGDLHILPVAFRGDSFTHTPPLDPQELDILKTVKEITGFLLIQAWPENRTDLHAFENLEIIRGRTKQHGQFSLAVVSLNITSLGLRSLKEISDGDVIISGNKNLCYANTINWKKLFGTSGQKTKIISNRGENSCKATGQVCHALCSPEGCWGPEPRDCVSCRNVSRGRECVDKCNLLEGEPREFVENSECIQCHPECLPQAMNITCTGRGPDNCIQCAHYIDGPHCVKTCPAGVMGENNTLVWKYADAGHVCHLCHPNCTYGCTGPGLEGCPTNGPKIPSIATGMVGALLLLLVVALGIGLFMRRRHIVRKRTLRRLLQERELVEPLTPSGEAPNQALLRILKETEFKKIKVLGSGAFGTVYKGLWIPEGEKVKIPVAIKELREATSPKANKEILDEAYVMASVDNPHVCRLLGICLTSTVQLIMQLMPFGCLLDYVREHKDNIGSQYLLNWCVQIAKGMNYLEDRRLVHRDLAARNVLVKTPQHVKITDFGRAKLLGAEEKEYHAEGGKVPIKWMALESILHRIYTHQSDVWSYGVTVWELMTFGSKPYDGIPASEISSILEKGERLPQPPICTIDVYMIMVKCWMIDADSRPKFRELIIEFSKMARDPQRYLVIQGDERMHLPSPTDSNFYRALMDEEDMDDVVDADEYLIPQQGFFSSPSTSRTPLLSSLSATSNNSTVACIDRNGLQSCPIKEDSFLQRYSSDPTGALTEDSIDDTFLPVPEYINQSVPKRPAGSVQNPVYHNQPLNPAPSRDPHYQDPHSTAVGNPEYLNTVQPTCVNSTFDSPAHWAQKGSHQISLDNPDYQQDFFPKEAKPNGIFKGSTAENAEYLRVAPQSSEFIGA
Ephrin type-A receptor 2 (Homo sapiens), sequence (P29317 whole entry): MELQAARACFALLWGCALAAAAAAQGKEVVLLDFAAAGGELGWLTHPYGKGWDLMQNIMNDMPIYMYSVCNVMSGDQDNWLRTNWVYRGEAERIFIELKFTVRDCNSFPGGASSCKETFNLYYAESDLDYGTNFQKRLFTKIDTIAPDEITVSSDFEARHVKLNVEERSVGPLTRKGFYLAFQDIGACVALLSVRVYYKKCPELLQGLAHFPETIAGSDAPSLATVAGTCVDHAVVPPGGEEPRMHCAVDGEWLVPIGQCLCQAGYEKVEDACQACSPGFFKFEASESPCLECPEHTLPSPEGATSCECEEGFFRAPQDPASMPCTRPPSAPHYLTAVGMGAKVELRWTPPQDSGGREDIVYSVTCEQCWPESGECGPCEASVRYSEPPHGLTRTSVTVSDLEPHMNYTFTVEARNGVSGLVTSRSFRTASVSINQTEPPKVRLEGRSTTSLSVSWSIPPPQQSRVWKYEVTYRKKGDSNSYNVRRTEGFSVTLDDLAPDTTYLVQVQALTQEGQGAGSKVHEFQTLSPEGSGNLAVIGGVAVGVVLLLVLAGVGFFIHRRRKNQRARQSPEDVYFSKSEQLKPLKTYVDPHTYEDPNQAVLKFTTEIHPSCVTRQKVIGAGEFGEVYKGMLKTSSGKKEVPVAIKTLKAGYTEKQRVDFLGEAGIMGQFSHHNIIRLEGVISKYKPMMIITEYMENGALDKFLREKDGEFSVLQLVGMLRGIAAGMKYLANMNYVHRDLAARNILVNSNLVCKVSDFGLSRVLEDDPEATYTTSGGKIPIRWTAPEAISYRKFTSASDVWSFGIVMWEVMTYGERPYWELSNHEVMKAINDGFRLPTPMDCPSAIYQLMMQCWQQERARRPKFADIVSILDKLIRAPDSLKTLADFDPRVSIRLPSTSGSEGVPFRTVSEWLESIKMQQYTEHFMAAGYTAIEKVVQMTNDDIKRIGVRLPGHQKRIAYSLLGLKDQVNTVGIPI

Row | Structure (SMILES) | inhibition [1] [%] | inhibition [2] [%] | inhibition [3] [%] | inhibition [4] [%] | inhibition [5] [%] | inhibition [6] [%] | inhibition [7] [%] | inhibition [8] [%] | inhibition [9] [%] | inhibition [10] [%]
1 | COc1cc(Nc2ncc3c(C)nc(-c4cccc(Oc5ccccc5)c4)n3n2)cc(OC)c1OC | -1.01 | 1.23 | -0.96 | 1.16 | -0.33 | 3.2 | 1.56 | 5.4 | 3.74 | 4.87
2 | O=C(NCC1CC1)c1ccc(-c2cccc(C(=O)NC3CC3)c2)cc1 | -1.31 | -1.91 | 3.8 | 2.47 | 1.67 | 2.75 | 4.67 | 4.89 | -0.51 | 6.78
3 | CCS(=O)(=O)c1ccc(OC)c(Nc2ncc(-c3ccccc3Cl)o2)c1 | 3.29 | -1.69 | -0.03 | 1.32 | 1.73 | 5.46 | 4.36 | 5.58 | 9.33 | 4.99
4 | COc1cc2ncn(-c3cc(OCCc4ccccc4)c(C(N)=O)s3)c2cc1OC | 0.49 | 0.55 | 4.9 | 1.97 | 0.66 | 3.06 | 4.07 | 4.63 | 3.61 | 3.87
5 | CCc1cccc(CC)c1/C=C/c1cncc(C(=O)NC)c1 | -0.11 | 1.59 | 4.31 | 3.59 | 2.3 | 2.96 | 2.85 | 5.38 | 5.6 | 7.22
6 | O=C(Nc1n[nH]c2cc(-c3ccccc3)ccc12)C1CC1 | 4.64 | 2.81 | 3.37 | 1.75 | 3.8 | 5.17 | 6.3 | 6.13 | 18.9 | 6.68
7 | Fc1ccc(-c2ncn(C3CCNCC3)c2-c2ccnc(Oc3ccc(Oc4ccccc4)cc3)n2)cc1 | 4.11 | 1.7 | 6.06 | 1.86 | 1.01 | 2.44 | 4.03 | 6.9 | 7.87 | 7.52
8 | CS(=O)(=O)CCNCc1ccc(-c2ccc3ncnc(Nc4ccc(OCc5ccccc5)c(Br)c4)c3c2)o1 | 15.8 | 1.22 | -0.73 | -1.09 | -2.25 | 1.29 | 1.45 | 7 | 10.9 | 7.88
9 | CS(=O)(=O)CCNCc1cc(-c2cc3c(Nc4ccc(OCc5cccc(F)c5)c(Cl)c4)ncnc3s2)cs1 | 6.23 | 1.25 | 6.55 | 0.54 | -0.67 | 1.87 | 2.18 | 8.11 | 10.4 | 12.3
10 | O=C1Nc2ccccc2/C1=C/Nc1ccc(-n2cncn2)cc1 | 4.3 | 2.89 | 1.3 | 1.55 | 1.91 | 2.74 | 4.04 | 4.98 | 12.3 | 3.5
11 | COc1ccc2ncn(-c3cc(O[C@H](C)c4ccccc4Cl)c(C(N)=O)s3)c2c1 | 1.63 | 1.69 | 4.57 | -1.86 | -2.71 | -1.12 | 1.39 | 6.03 | 9.66 | 6.75
12 | c1ccc(Oc2ccc(Nc3ncc(-c4ccccc4)o3)cc2)cc1 | 0.24 | -0.18 | 4.16 | -2.63 | -2.48 | 2.07 | 2.91 | 4.49 | 4.79 | 7.5
13 | COc1cc(Nc2ncc(-c3ccccc3)o2)cc(OC)c1OC | 1.16 | -0.28 | -0.54 | -3.3 | -1.26 | -6.76 | -5.8 | -7.25 | 1.47 | -1.44
14 | O=C(Nc1ccc(Oc2ccc3[nH]c(NC(=O)c4ccccc4)nc3c2)cc1)Nc1cc(C(F)(F)F)ccc1F | 5.49 | 1.07 | 2.34 | 2.75 | 26 | 4.22 | 8.94 | 13.4 | 64.2 | 13.7
15 | C#Cc1cccc(Nc2ncnc3ccc(OCCCCNCCS(C)(=O)=O)cc23)c1 | 14.6 | 3.12 | 22.8 | -2.77 | -2.32 | 1.3 | 5.15 | 12.3 | 15.3 | 10.3
16 | NS(=O)(=O)c1ccc(N/N=C2\C(=O)Nc3ccc(-c4cnco4)cc32)cc1 | 1.56 | -2.11 | 5.42 | -5.84 | -4.92 | -2.34 | 0.23 | 5.13 | 10.8 | 6.73
17 | Fc1ccc(-c2ncn(C3CCNCC3)c2-c2ccnc(Oc3ccc4c(c3)OCO4)n2)cc1 | 6.05 | 1.3 | 7.04 | 3.08 | 2.37 | 3.63 | 10.3 | 11.3 | 15.4 | 10.6
